Screens (PubChem)
This is a sample that favours compounds with a hit; in the whole collection about 3.2% have one here.
ALOX15B inhib = qHTS Assay for Inhibitors of 15-hLO-2 (15-human lipoxygenase 2) | 110,000 compounds, 0.56% hits | Potency, µM (highest dose often 57.1 µM), actives largely listed as inhibitors | purified 15hLO-2, xylenol orange hydroperoxide absorbance | AID 881, 2007 | Polyunsaturated fatty acid lipoxygenase ALOX15B (Homo sapiens), O15296; note: nearly all actives have a fitted effect of over 60% in size
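Screening format was qHTS against 50 nM purified 15hLO-2 in Hepes pH 7.5 with detergent. Activity follows hydroperoxide formation from 45 uM arachidonic acid, measured as 573:405 nm absorbance ratio of the ferric-xylenol orange complex.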
12-hLO inh = qHTS Assay for Inhibitors of 12-hLO (12-human lipoxygenase). Polyunsaturated fatty acid lipoxygenase ALOX12 (Homo sapiens), P18054. purified 12-hLO, xylenol orange hydroperoxide absorbance. Potency, µM (top dose mostly 57.1 µM), actives largely listed as inhibitors. AID 1452, 2008. 150,000 compounds, 0.12% hits; note: nearly all actives have a fitted effect of over 55% in size
Target sequence (P18054 whole entry, looked up): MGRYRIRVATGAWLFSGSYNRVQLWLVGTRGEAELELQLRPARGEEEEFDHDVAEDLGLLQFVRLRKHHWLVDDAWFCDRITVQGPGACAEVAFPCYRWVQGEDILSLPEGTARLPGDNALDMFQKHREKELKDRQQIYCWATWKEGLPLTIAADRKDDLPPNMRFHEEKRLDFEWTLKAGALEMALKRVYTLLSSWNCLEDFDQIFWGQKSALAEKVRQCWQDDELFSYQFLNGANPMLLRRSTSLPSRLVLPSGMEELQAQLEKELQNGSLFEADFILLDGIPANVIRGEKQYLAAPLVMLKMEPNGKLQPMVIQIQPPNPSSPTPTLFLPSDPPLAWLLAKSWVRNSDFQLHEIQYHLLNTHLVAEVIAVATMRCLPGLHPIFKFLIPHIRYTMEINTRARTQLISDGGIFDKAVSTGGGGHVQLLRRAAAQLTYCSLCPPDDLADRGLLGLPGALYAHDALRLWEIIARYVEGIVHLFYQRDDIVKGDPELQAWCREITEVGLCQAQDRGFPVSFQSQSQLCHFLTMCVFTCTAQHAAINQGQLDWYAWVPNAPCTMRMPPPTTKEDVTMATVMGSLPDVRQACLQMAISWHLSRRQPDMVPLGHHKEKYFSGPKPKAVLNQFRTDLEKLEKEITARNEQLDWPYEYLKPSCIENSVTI
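Xylenol orange chromogenic assay: hydroperoxide from 12hLO oxidises Fe(II), giving red-shifted Fe(III)-XO absorbance. Conditions: 150 nM enzyme, 40 uM arachidonic acid, 25 mM Hepes pH 7.0, 0.01% Triton X-100, 30 min, room temperature.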
PNC assembly inh = High Content Assay for Compounds that inhibit the Assembly of the Perinucleolar Compartment | PC3M PTB-GFP, PNC prevalence imaging, 16 h; hits give low values | activity change (PNC), negative = inhibition, % at 10 µM | 140,000 compounds, 3.1% hits;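 active = readout at or below -70, meaning at least 70% loss of cells showing the perinucleolar compartment, a nuclear body marking cancer cells; inconclusive = readout between -30 and a set limit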
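Read-out is percentage of cells bearing a perinucleolar compartment, from automated 20x imaging of fixed, Hoechst-stained PC3M PTB-GFP cells. Cells were seeded 4 h, then exposed 16 h to compound (23 nl of library stock) in duplicate plates.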
Numbers stand for hits; [ ] = dose if it differs, or a comment. Unless noted, calls come from the whole dose curve; as a rule, active = well fitted curve in the direction sought with a large enough effect; inconclusive = small, poorly fitted or top-dose-only effect, or another doubt; inactive = no such curve, though single readings can be large; an effect the other way counts as inactive or inconclusive.

What do the screens show for `CCOc1ccc(C(=O)NCC(c2cccs2)N(C)C)cc1OCC` (stereo unspecified)?
12-hLO inh: inactive; PNC assembly inh: inactive

What do the screens show for `Cc1ccccc1C(=O)NNC(=O)CSc1nnc(-c2ccncc2)n1-c1ccccc1`?
12-hLO inh: inactive; PNC assembly inh: inactive

What do the screens show for `CCOC(=O)c1[nH]c(C)c(/C=N/O)c1C`?
ALOX15B inhib: inactive; 12-hLO inh: inactive; PNC assembly inh: -115.1

What do the screens show for `Cc1cnn(-c2ccc3nnc(-c4ccc(Cl)cc4)n3n2)c1`?
ALOX15B inhib: inactive; 12-hLO inh: inactive; PNC assembly inh: inactive

What do the screens show for `O=C(Cn1c(C(=O)N2CCN(C3CCCC3)CC2)cc2sccc21)c1ccccc1`?
ALOX15B inhib: inactive; 12-hLO inh: inactive; PNC assembly inh: -121.8

Results for CCOC(=O)c1[nH]c(C)c(C)c1C ?
ALOX15B inhib: inactive; 12-hLO inh: inactive; PNC assembly inh: inactive

Results for COc1ccc(C2=CC(c3cc(OC)c(OC)c(OC)c3)NC(=S)N2)cc1 (stereo unspecified) ?
ALOX15B inhib: inconclusive; 12-hLO inh: inactive; PNC assembly inh: inactive

What do the screens show for `O=C(CSc1nccc(=O)[nH]1)c1ccccc1Br`?
ALOX15B inhib: inactive; 12-hLO inh: inactive; PNC assembly inh: inactive

What do the screens show for `COc1cc2c(cc1OC)C(C(C(=O)N(CCc1ccc(OC)c(OC)c1OC)CCc1ccc(OC)c(OC)c1OC)c1ccccc1)=NCC2` (stereo unspecified)?
ALOX15B inhib: inactive[0.0915 µM]; 12-hLO inh: inactive[0.00818 µM]

Results for O=c1c(-c2ccc(Cl)cc2)nc2cnc(N3CCOCC3)nc2n1C[C@H]1CCCO1 ?
ALOX15B inhib: inactive

Results for N#C/C(=C\c1ccc(N2CCOCC2)o1)c1ccccc1 ?
ALOX15B inhib: 10µM; 12-hLO inh: inactive; PNC assembly inh: -90

How did COC(=O)C1=C(C(=O)OC)[C@@H]2N(C)c3ccc(OC)cc3[C@@]23C[C@@H](C(=O)OC)N(S(=O)(=O)c2cccs2)C3=N1 do in these assays?
12-hLO inh: inactive[11.4 µM]

What do the screens show for `Cc1noc(C)c1COc1ccc(C(=O)OCc2nnc(-c3ccc(Cl)cc3)o2)cc1`?
ALOX15B inhib: inactive; 12-hLO inh: inactive; PNC assembly inh: -84

Results for O=C(N/N=C/c1cc2c3c(c1O)CCCN3CCC2)c1ccccc1O ?
12-hLO inh: inactive; PNC assembly inh: -112.8

Results for FC(F)(F)c1cc(CO[C@@H]2CCCN[C@H]2c2ccccc2)cc(C(F)(F)F)c1 ?
ALOX15B inhib: inactive; 12-hLO inh: inactive

How did Cc1ccc2nc(N3C(=O)C(O)=C(C(=O)c4cc5ccccc5o4)C3c3cccs3)sc2c1 (stereo unspecified) do in these assays?
ALOX15B inhib: inactive; 12-hLO inh: inconclusive; PNC assembly inh: inconclusive

Results for CC1(OC(=O)c2ccc(Cl)nc2)C(=O)C=c2cc(-c3ccsc3)ncc2=C1OC(=O)C1CCCC1 (stereo unspecified) ?
12-hLO inh: inactive[11.4 µM]

How did Cc1ccc(C(=O)CCC(=O)O)cc1 do in these assays?
ALOX15B inhib: inactive; 12-hLO inh: inactive; PNC assembly inh: inactive

What do the screens show for `N#C/C(=C\c1ccc(N2CCOCC2)cc1)c1ccccc1`?
12-hLO inh: inactive; PNC assembly inh: inactive

What do the screens show for `CCOC(=O)N1CCN(S(=O)(=O)c2ccc(OCC(=O)OC)cc2)CC1`?
ALOX15B inhib: inactive; 12-hLO inh: inactive; PNC assembly inh: inactive

What do the screens show for `O=C(CSC1=NS(=O)(=O)c2ccccc21)Nc1ccccc1`?
ALOX15B inhib: 12.6µM; 12-hLO inh: inactive; PNC assembly inh: inactive

How did CN(C)CCCN(C(=O)CCc1ccccc1)c1nc2ccc(Cl)cc2s1 do in these assays?
12-hLO inh: inactive; PNC assembly inh: inactive

What do the screens show for `COc1ccc(-c2cc(C(=O)OC(C)C(=O)Nc3c(C)n(C)n(-c4ccccc4)c3=O)c3ccccc3n2)cc1` (stereo unspecified)?
12-hLO inh: inactive; PNC assembly inh: -86.0

How did CC(C)Cn1c(-c2csc3ccccc23)n[nH]c1=S do in these assays?
ALOX15B inhib: inactive; 12-hLO inh: inactive; PNC assembly inh: inconclusive

What do the screens show for `CC1CCN(CCOc2ccccc2-c2ccccc2)CC1`?
12-hLO inh: inactive; PNC assembly inh: -105.2

How did CCN(CC)CC#CC(C)OCOCC#CCOC (stereo unspecified) do in these assays?
ALOX15B inhib: inactive; 12-hLO inh: inactive; PNC assembly inh: inactive

Results for N#Cc1nc(COc2ccc(Cl)cc2)oc1N1CCCCCC1 ?
ALOX15B inhib: inactive; 12-hLO inh: inactive; PNC assembly inh: inconclusive

How did Cc1cc2oc(=O)cc(-c3ccccc3)c2c(C)c1-c1ccc(C(F)(F)F)cc1 do in these assays?
ALOX15B inhib: inactive[0.0915 µM]; 12-hLO inh: inactive[0.00818 µM]

Results for CCNC(=S)N1CCN(c2cccc(C(F)(F)F)c2)CC1 ?
12-hLO inh: inactive; PNC assembly inh: inactive

What do the screens show for `CCOC(=O)N1CCN(C(=O)CN(C2CCCCC2)S(=O)(=O)c2c(C)cc(C)cc2C)CC1`?
ALOX15B inhib: inactive; 12-hLO inh: inactive; PNC assembly inh: inactive

How did COc1cccc(C2C(C(=O)c3cccs3)=C(O)C(=O)N2CCCn2ccnc2)c1OC (stereo unspecified) do in these assays?
ALOX15B inhib: inactive; 12-hLO inh: inactive; PNC assembly inh: -96

How did CCCCC[C@H](O)/C=C/C=C\C=C\C=C\[C@@H](O)[C@@H](O)CCCC(=O)O do in these assays?
12-hLO inh: inactive

What do the screens show for `COc1ccc(OC)c(C2CC(=O)N3CN(c4ccc(C)c(Cl)c4)CSC3=C2C#N)c1` (stereo unspecified)?
ALOX15B inhib: inconclusive; 12-hLO inh: inactive; PNC assembly inh: inactive

What do the screens show for `O=C(Cn1cnc2c(nnn2Cc2ccccc2F)c1=O)N1CCN(c2ccccc2)CC1`?
12-hLO inh: inactive; PNC assembly inh: -82.7

What do the screens show for `CC(C)=C[C@H]1[C@@H](COC(=O)c2cc3c(cc2Cl)OCO3)C1(C)C`?
ALOX15B inhib: inactive[11.4 µM]; 12-hLO inh: inactive[11.4 µM]

How did CCOC(=O)C1=C(N)OC2=C(C(=O)CCC2)C1c1cccnc1 (stereo unspecified) do in these assays?
ALOX15B inhib: inactive; 12-hLO inh: inactive; PNC assembly inh: -119.6

What do the screens show for `Cn1cc(C(=O)NC2CCCCC2)c(=O)c2cc(S(=O)(=O)N3CCCC3)ccc21`?
ALOX15B inhib: inactive; 12-hLO inh: inactive; PNC assembly inh: inactive

How did CCc1nnc(NC(=O)CSc2nnc(-c3ccoc3C)n2-c2cccc(C)c2)s1 do in these assays?
ALOX15B inhib: inactive; 12-hLO inh: inactive; PNC assembly inh: -96

What do the screens show for `COc1ccc(Cl)cc1Nc1nc(C)cc(C)c1C(N)=O`?
12-hLO inh: inactive; PNC assembly inh: inconclusive

What do the screens show for `CC(C)c1ccc(OCc2ccc(C(=O)N3CCN(c4ccccn4)CC3)cc2)cc1`?
ALOX15B inhib: inactive; 12-hLO inh: inactive; PNC assembly inh: inactive

What do the screens show for `O=C(O)c1ccc(S(=O)(=O)c2ccc3c(c2)C(=O)N(CC2CCCO2)C3=O)cc1` (stereo unspecified)?
ALOX15B inhib: inactive; 12-hLO inh: inactive; PNC assembly inh: -100

How did O=C(CCN1C(=O)c2ccc([N+](=O)[O-])cc2C1=O)Nc1cccc(O)c1 do in these assays?
12-hLO inh: inactive; PNC assembly inh: inconclusive

Results for CCCc1nc2ccccc2c2nc(N)nn12 ?
ALOX15B inhib: inactive; 12-hLO inh: inactive; PNC assembly inh: inactive

How did NCCOB(c1ccccc1)c1ccccc1 do in these assays?
ALOX15B inhib: 20µM; 12-hLO inh: inconclusive

What do the screens show for `O=c1[nH]c(CCC2CCCC2)nc2ccccc12`?
12-hLO inh: inactive; PNC assembly inh: inactive

Results for COc1ccccc1C1CC(=O)Nc2cc3c(cc21)OCCO3 (stereo unspecified) ?
ALOX15B inhib: inactive; 12-hLO inh: inactive; PNC assembly inh: -101
